Experimental findings from PubChem BioAssay (NCI) are described below.

Among the test systems are SK-MEL-2 melanoma; EKVX NSCLC; SN12C renal; UO-31 renal; TK-10 renal; ACHN renal; CAKI-1 renal; A498 renal; CCRF-CEM leukemia; MOLT-4 leukemia.
Experiment in all cases: NCI-60 one-dose screen, 48 h (100 = growth as untreated, 0 = no growth, -100 = all killed)
Common to all, as to details: 10 µM unless noted

About 83,000 compounds went through this panel and 20% of them were active in at least one assay; those are over-represented in the sample as a whole.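 Plates (96-well) were seeded with cells, treated with compound at one concentration, and incubated for 48 hours before percent growth was determined.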 Unmarked numbers belong to inactive results. Activity calls are given as the source filed them. How the source made its calls: active means growth percent below 10; inactive means the rest.

With `Cc1nc2sc(C(=O)Nc3cccc(Br)c3C)c(N)c2cc1C(O)c1ccccc1` (stereo not given), the growth with SK-MEL-2 melanoma is 29.7%; in the experiment on EKVX NSCLC it was 39.7%; in the experiment on SN12C renal, 8.12% (active); in the experiment on UO-31 renal it was 30.9%; in the experiment with TK-10 renal, 44.7%; with ACHN renal, 21.9%. The growth with CAKI-1 renal was 20.4%; in the experiment on A498 renal, -12.8% (active); in the experiment with CCRF-CEM leukemia, 17.2%; with MOLT-4 leukemia, 12%.

With `COC(=O)c1cc(Br)ccc1O`, the growth with SK-MEL-2 melanoma is 101%; in the experiment with EKVX NSCLC, 113%; in the experiment on SN12C renal, 99.5%; in the experiment with UO-31 renal, 95.1%; with TK-10 renal it was 95.5%; in the experiment with ACHN renal, 99.5%. Moreover, the growth with CAKI-1 renal is 101%; in the experiment with A498 renal, 101%; with CCRF-CEM leukemia it was 98.6%; with MOLT-4 leukemia it was 103%.

As for `CO[C@H]1CC(=O)n2c3ccccc3c3c4c(c5c6ccccc6n1c5c32)C(=O)NC4=O`, the growth in the experiment with SK-MEL-2 melanoma is 70.5%; in the experiment on EKVX NSCLC it was 71.8%; in the experiment on SN12C renal, 65.6%; in the experiment on UO-31 renal, 71.3%; with TK-10 renal, 37.3%; in the experiment on ACHN renal, 68.1%. Besides, the growth in the experiment on CAKI-1 renal was 58.1%; in the experiment on A498 renal, 56.2%; with CCRF-CEM leukemia, 78.3%; in the experiment with MOLT-4 leukemia, 74.9%.

For `NC(=O)c1cccc([C@@H]2O[C@H](CO)[C@@H](O)[C@H]2O)c1`, the growth in the experiment on SK-MEL-2 melanoma is 103%; with EKVX NSCLC, 99%; in the experiment on SN12C renal, 94.1%; in the experiment with UO-31 renal, 52.1%; in the experiment on TK-10 renal, 55.5%; in the experiment with ACHN renal, 93.1%. Further, the growth in the experiment with CAKI-1 renal is 80.9%; with A498 renal, 86.6%; in the experiment on CCRF-CEM leukemia, 11%; with MOLT-4 leukemia, -1.79% (active).

For the molecule `O=C(Cc1ccc(NC(=O)c2cccc(Cl)c2)cc1)NCc1ccccc1`, the growth with SK-MEL-2 melanoma was 46.8%; in the experiment with EKVX NSCLC it was 72.8%; in the experiment on SN12C renal, 58.1%; with UO-31 renal it was 59.9%; in the experiment with TK-10 renal it was 64.3%; in the experiment with ACHN renal, 65%. The growth with CAKI-1 renal is 52%; in the experiment with A498 renal, 42.2%; with CCRF-CEM leukemia, 22.7%; in the experiment with MOLT-4 leukemia it was 39.7%.

As to `O=C(O)/C=C/C(=O)Nc1cccc(Cn2nnc3cc(Cl)c(Cl)cc32)c1`, the growth in the experiment with SK-MEL-2 melanoma is 114%; with EKVX NSCLC, 94.3%; with SN12C renal it was 104%; with UO-31 renal, 79.5%; in the experiment with TK-10 renal it was 124%; with ACHN renal, 97.1%. The growth was 95% in the experiment with CAKI-1 renal, 108% with A498 renal, 99.4% in the experiment with CCRF-CEM leukemia and 97.1% with MOLT-4 leukemia.

Consider `O=c1ccc(=O)n(-c2nc(-c3ccc([N+](=O)[O-])cc3)cs2)[nH]1`, for which the growth is 108% with SK-MEL-2 melanoma; 101% in the experiment with EKVX NSCLC; 101% with SN12C renal; 82.4% with UO-31 renal; 107% in the experiment with TK-10 renal; 102% in the experiment with ACHN renal. Besides, the growth was 101% with CAKI-1 renal, 87.9% with A498 renal, 99.4% in the experiment with CCRF-CEM leukemia and 86.5% in the experiment with MOLT-4 leukemia.

Take `CN1CCN(Cc2ccc(NC(=O)c3cncc(C#Cc4cnc(N)c5ccc(F)cc45)c3)cc2C(F)(F)F)CC1`: the growth with SK-MEL-2 melanoma is -55.1% (active); in the experiment on EKVX NSCLC, 42%; in the experiment on SN12C renal, 13.2%; with UO-31 renal, -3.87% (active); with TK-10 renal it was 24.1%; with ACHN renal, 6.63% (active). For the same molecule, the growth in the experiment with CAKI-1 renal is 19.7%; with A498 renal, 25%; in the experiment on CCRF-CEM leukemia, -8.78% (active); with MOLT-4 leukemia, 13.1%.

Turning to `NS(=O)(=O)c1ccc(C(=O)NN2C(=O)c3c(Br)c(Br)c(Br)c(Br)c3C2=O)cc1`, the growth in the experiment on SK-MEL-2 melanoma was 99%; in the experiment with EKVX NSCLC it was 99.7%; in the experiment with SN12C renal, 97.6%; with UO-31 renal it was 81.7%; in the experiment with TK-10 renal, 112%; in the experiment on ACHN renal, 106%. The growth is 88% in the experiment with CAKI-1 renal, 81.7% with A498 renal, 101% in the experiment with CCRF-CEM leukemia and 100% in the experiment on MOLT-4 leukemia.

On to `Cc1ccc(S(=O)(=O)N2CCC(=O)c3ccccc32)cc1`, for which the growth was 56.9% in the experiment on SK-MEL-2 melanoma; 102% in the experiment on EKVX NSCLC; 81.2% with SN12C renal; 71.1% in the experiment on UO-31 renal; 89.1% in the experiment with TK-10 renal; 90.7% with ACHN renal. Moreover, the growth in the experiment with CAKI-1 renal is 91.9%; in the experiment with A498 renal it was 83.2%; with CCRF-CEM leukemia, 66.3%; in the experiment with MOLT-4 leukemia it was 64.1%.

On to `O=[N+]([O-])c1ccc(-c2cn3nc(-c4c[nH]c5ccccc45)sc3n2)cc1`, for which the growth in the experiment with SK-MEL-2 melanoma is 109%; in the experiment with EKVX NSCLC, 91.2%; with SN12C renal, 91.9%; with UO-31 renal, 72.8%; in the experiment on TK-10 renal it was 102%; in the experiment on ACHN renal it was 96.8%. Moreover, the growth in the experiment with CAKI-1 renal was 91%; in the experiment with A498 renal, 85.9%; in the experiment with CCRF-CEM leukemia it was 90.2%; in the experiment on MOLT-4 leukemia, 88.6%.

In the case of `O=c1nc(-c2ccccc2)c2cc(-c3ccc(C(F)(F)F)nc3)ccc2[nH]1`, the growth was 103% in the experiment on SK-MEL-2 melanoma; 97.8% in the experiment on EKVX NSCLC; 102% in the experiment on SN12C renal; 75.8% in the experiment with UO-31 renal; 99.9% in the experiment on TK-10 renal; 96.5% in the experiment with ACHN renal. For the same molecule, the growth is 93.1% in the experiment with CAKI-1 renal, 104% with A498 renal, 46.5% in the experiment with CCRF-CEM leukemia and 83.3% with MOLT-4 leukemia.

As for `C=C1C(=O)O[C@H]2[C@H]1CC/C(COC(=O)NCc1ccc(Cn3c(=O)sn(-c4ccc(C#N)cc4)c3=O)cc1)=C\CC[C@@]1(C)O[C@@H]21`, the growth is 84.8% in the experiment with SK-MEL-2 melanoma; 92.2% in the experiment on EKVX NSCLC; 50.3% in the experiment on SN12C renal; 75.9% in the experiment on UO-31 renal; 48.9% in the experiment on TK-10 renal; 79.5% in the experiment with ACHN renal. Further, the growth was 58.4% in the experiment on CAKI-1 renal, 120% in the experiment on A498 renal, 3.9% (active) with CCRF-CEM leukemia and 30% with MOLT-4 leukemia.
